Among the data in PubChem BioAssay (EPA / NIEHS) are AC50 and outcome values, retold here.

Activity calls are given as the source filed them. Rule for the calls: active = hit-call score of the fitted dose curve at least 0.9, where 1 is the maximum; inactive = score below 0.9.

The AC50 is the concentration giving half of the maximal activity seen.

Settings in all cases: mRNA level, 48 h; actives raise or lower the signal
Read-out in experiment [1]: Paternally Expressed 10 (PEG10), PEG10 (gene 23089)
The experiment in a line: LTEA_HepaRG_PEG10: Life Technologies and Expression Analysis (LTEA) Assay for Paternally Expressed 10 (PEG10) using HepaRG (AID 2283520).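 For AC50: PEG10 transcript by qRT-PCR normalised to ACTB GAPDH and POLR2A.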 In a few lines:
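PEG10 transcript measured by Fluidigm qRT-PCR, normalized to three housekeeping genes, in HepaRG cells treated 48 h (highest 100 uM, half-log steps, 0.5% DMSO vehicle). Cells plated 48 h before switching to serum-free induction medium.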

Read-out in experiment [2]: Nuclear factor NF-kappa-B p105 subunit (Homo sapiens) (UniProt P19838)
Kind of experiment: LTEA_HepaRG_NFKB1: Life Technologies and Expression Analysis (LTEA) Assay for Nuclear Factor Kappa B Subunit 1 (NFKB1) using HepaRG (AID 2283521). An outline of the steps: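 Differentiated human HepaRG cells were exposed for 48 h in serum-free induction medium to eight concentrations (top 100 uM, half-log steps, 0.5% DMSO), in duplicate. NFKB1 mRNA was measured by TaqMan qRT-PCR, normalized to ACTB/GAPDH/POLR2A, and fitted bidirectionally against DMSO.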

Read-out in experiment [3]: Protein phosphatase 2A (PPP2R4), PTPA (gene 5524)
The experiment in a line: LTEA_HepaRG_PPP2R4: Life Technologies and Expression Analysis (LTEA) Assay for Protein phosphatase 2A (PPP2R4) using HepaRG (AID 2283522). An outline of the steps: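 Expression was quantified by Fluidigm qRT-PCR normalised to three housekeeping genes after 48 h treatment. Human HepaRG cells received an 8-point series from 100 µM downward by half-logs, in duplicate with 0.5% DMSO vehicle and 1 mM phenobarbital as induction control.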

Read-out in experiment [4]: Phosphatase and tensin (PTEN), PTEN (gene 5728)
The experiment in a line: LTEA_HepaRG_PTEN: Life Technologies and Expression Analysis (LTEA) Assay for Phosphatase and tensin (PTEN) using HepaRG (AID 2283523). An outline of the steps: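 Read-out: TaqMan qRT-PCR of PTEN transcript, normalized to three housekeeping genes, fitted in both directions against 0.5% DMSO. Differentiated human HepaRG cultures received chemicals for 48 h, eight-point half-log series topping at 100 uM.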

Read-out in experiment [5]: solute carrier (SLC22A1), SLC22A1 (gene 6580)
Kind of experiment: LTEA_HepaRG_SLC22A1: Life Technologies and Expression Analysis (LTEA) Assay for solute carrier (SLC22A1) using HepaRG (AID 2283524). An outline of the steps:
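Transcript level of SLC22A1 quantified by qRT-PCR (normalized to three housekeeping genes) after 48 h chemical exposure of HepaRG cells, eight concentrations up to 100 µM, half-log steps, 0.5% DMSO vehicle. Gain or loss relative to DMSO fitted bidirectionally.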

Read-out in experiment [6]: NAD(P)H dehydrogenase [quinone] 1 (NQO1), NQO1 (gene 1728)
The experiment in a line: LTEA_HepaRG_NQO1: Life Technologies and Expression Analysis (LTEA) Assay for NAD(P)H dehydrogenase [quinone] 1 (NQO1) using HepaRG (AID 2283526). In a few lines: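 NQO1 transcript induction or loss measured by TaqMan qRT-PCR, referenced to three housekeeping genes and fitted bidirectionally against 0.5% DMSO. HepaRG cultures exposed 48 h, duplicate, eight-point half-log series, top 100 uM.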

Read-out in experiment [7]: Nuclear factor erythroid 2-related factor 2 (Homo sapiens) (UniProt Q16236)
The experiment in a line: LTEA_HepaRG_NFE2L2: Life Technologies and Expression Analysis (LTEA) Assay for Nuclear factor erythroid 2-related factor 2 (NFE2L2) Transcription Factor using HepaRG (AID 2283527).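 For outcome: TaqMan qRT-PCR transcript level normalised to ACTB GAPDH and POLR2A housekeeping genes.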 An outline of the steps:
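NFE2L2 transcript level was read by qRT-PCR (housekeeping ACTB/GAPDH/POLR2A normalisation) after 48 h chemical treatment of HepaRG in serum-free induction medium. Duplicate 8-point half-log curves, top 100 uM, 0.5% DMSO vehicle; up- or down-regulation fitted against vehicle.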

Read-out in experiment [8]: succinate dehydrogenase complex iron sulfur subunit B (SDHB), SDHB (gene 6390)
The experiment in a line: LTEA_HepaRG_SDHB: Life Technologies and Expression Analysis (LTEA) Assay for succinate dehydrogenase complex iron sulfur subunit B (SDHB) using HepaRG (AID 2283528). In a few lines: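 HepaRG, 48 h exposure, 8-pt half-log series from 100 uM in 0.5% DMSO, duplicates. Readout: SDHB mRNA by Fluidigm qRT-PCR vs housekeeping genes; bidirectional fit relative to DMSO.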

Read-out in experiment [9]: Signal transducer and activator of transcription 3 (Homo sapiens) (UniProt P40763)
Kind of experiment: LTEA_HepaRG_STAT3: Life Technologies and Expression Analysis (LTEA) Assay for Signal transducer and activator of transcription (STAT3) using HepaRG (AID 2283529). In a few lines: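 STAT3 transcript quantified by qRT-PCR against three housekeeping genes (ACTB, GAPDH, POLR2A), fitted both directions relative to DMSO. HepaRG cultures exposed 48 h to eight half-log concentrations, top 100 uM, 0.5% DMSO, serum-free induction medium.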

Read-out in experiment [10]: solute carrier (SLCO1B1), SLCO1B1 (gene 10599)
Kind of experiment: LTEA_HepaRG_SLCO1B1: Life Technologies and Expression Analysis (LTEA) Assay for solute carrier (SLCO1B1) using HepaRG (AID 2283530). An outline of the steps: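 Human HepaRG cultures treated for 48 h with an eight-concentration half-log series topping at 100 uM; SLCO1B1 measured by qRT-PCR and fitted bidirectionally relative to DMSO.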

Read-out in experiment [11]: sulfotransferase 2A1 (SULT2A1), SULT2A1 (gene 6822)
The experiment in a line: LTEA_HepaRG_SULT2A1: Life Technologies and Expression Analysis (LTEA) Assay for sulfotransferase 2A1 (SULT2A1) using HepaRG (AID 2283531). In a few lines: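 Gene-expression endpoint in a human liver cell line: SULT2A1 mRNA change after 48 h chemical treatment, curves fitted in both directions relative to 0.5% DMSO vehicle. Concentrations spanned eight half-log steps from 100 uM.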

Read-out in experiment [12]: Transforming Growth Factor (TGFA), TGFA (gene 7039)
The experiment in a line: LTEA_HepaRG_TGFA: Life Technologies and Expression Analysis (LTEA) Assay for Transforming Growth Factor (TGFA) using HepaRG (AID 2283532). An outline of the steps: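 TGFA transcript quantified by qRT-PCR (Fluidigm arrays) against three housekeeping genes, after 48 hours chemical treatment of HepaRG cells. Top concentration 100 uM with half-log dilutions, 8 points, duplicates, 0.5% DMSO.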

Read-out in experiment [13]: Transforming Growth Factor (TGFB1), TGFB1 (gene 7040)
The experiment in a line: LTEA_HepaRG_TGFB1: Life Technologies and Expression Analysis (LTEA) Assay for Transforming Growth Factor (TGFB1) Transporter using HepaRG (AID 2283533). An outline of the steps: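 Eight-point concentration-response (max 100 uM, half-log) in HepaRG under serum-free induction conditions, 48 h. TGFB1 mRNA by qRT-PCR, housekeeping-normalized.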

Read-out in a further experiment: TIMP1, TIMP1 (gene 7076)
The experiment in a line: LTEA_HepaRG_TIMP1: Life Technologies and Expression Analysis (LTEA) Assay for TIMP1 using HepaRG (AID 2283534). An outline of the steps:
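TIMP1 induction or repression in HepaRG cells after 48 h chemical exposure (eight concentrations, highest 100 uM), assessed by normalized qRT-PCR with bidirectional fitting to DMSO controls.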

Read-out in experiment [14]: Tumor necrosis factor receptor 1 (TNFRSF1A), TNFRSF1A (gene 7132)
The experiment in a line: LTEA_HepaRG_TNFRSF1A: Life Technologies and Expression Analysis (LTEA) Assay for Tumor necrosis factor receptor 1 (TNFRSF1A) using HepaRG (AID 2283535). In a few lines: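 Assay uses 48 h chemical treatment of differentiated HepaRG monolayers, tested in duplicate at eight concentrations from 100 uM downward in 0.5% DMSO. mRNA is normalized to ACTB, GAPDH and POLR2A, with induction or suppression fitted relative to vehicle.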

Read-out in experiment [15]: Cellular tumor antigen p53 (Homo sapiens) (UniProt P04637)
The experiment in a line: LTEA_HepaRG_TP53: Life Technologies and Expression Analysis (LTEA) Assay for Tumor Protein P53 (TP53) using HepaRG (AID 2283537). In a few lines:
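HepaRG, 48 h exposure, top 100 uM, half-log 8-point, 0.5% DMSO vehicle, duplicates. Read: TP53 mRNA by TaqMan qRT-PCR, normalised to ACTB/GAPDH/POLR2A; bidirectional fit vs DMSO.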

Read-out in experiment [16]: Thyroid Hormone Responsive (THRSP), THRSP (gene 7069)
Kind of experiment: LTEA_HepaRG_THRSP: Life Technologies and Expression Analysis (LTEA) Assay for Thyroid Hormone Responsive (THRSP) using HepaRG (AID 2283536). In a few lines:
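THRSP transcript quantified by Fluidigm qRT-PCR against three housekeeping genes after 48 h chemical exposure of HepaRG cells in serum-free induction medium; eight-point half-log series, top 100 uM, 0.5% DMSO vehicle, duplicate wells.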

Read-out in experiment [17]: UDP glucuronosyltransferase (UGT1A1), UGT1A1 (gene 54658)
The experiment in a line: LTEA_HepaRG_UGT1A1: Life Technologies and Expression Analysis (LTEA) Assay for UDP glucuronosyltransferase (UGT1A1) using HepaRG (AID 2283538). An outline of the steps:
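UGT1A1 transcript level, measured by qRT-PCR with three housekeeping genes for normalization, after 48 h treatment of human HepaRG cells (0.5% DMSO, duplicates, up to 100 uM, half-log steps, 8 points). Curves fit both directions against DMSO baseline.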

Signal transducer and activator of transcription 3 (Homo sapiens), sequence (P40763 whole entry, looked up): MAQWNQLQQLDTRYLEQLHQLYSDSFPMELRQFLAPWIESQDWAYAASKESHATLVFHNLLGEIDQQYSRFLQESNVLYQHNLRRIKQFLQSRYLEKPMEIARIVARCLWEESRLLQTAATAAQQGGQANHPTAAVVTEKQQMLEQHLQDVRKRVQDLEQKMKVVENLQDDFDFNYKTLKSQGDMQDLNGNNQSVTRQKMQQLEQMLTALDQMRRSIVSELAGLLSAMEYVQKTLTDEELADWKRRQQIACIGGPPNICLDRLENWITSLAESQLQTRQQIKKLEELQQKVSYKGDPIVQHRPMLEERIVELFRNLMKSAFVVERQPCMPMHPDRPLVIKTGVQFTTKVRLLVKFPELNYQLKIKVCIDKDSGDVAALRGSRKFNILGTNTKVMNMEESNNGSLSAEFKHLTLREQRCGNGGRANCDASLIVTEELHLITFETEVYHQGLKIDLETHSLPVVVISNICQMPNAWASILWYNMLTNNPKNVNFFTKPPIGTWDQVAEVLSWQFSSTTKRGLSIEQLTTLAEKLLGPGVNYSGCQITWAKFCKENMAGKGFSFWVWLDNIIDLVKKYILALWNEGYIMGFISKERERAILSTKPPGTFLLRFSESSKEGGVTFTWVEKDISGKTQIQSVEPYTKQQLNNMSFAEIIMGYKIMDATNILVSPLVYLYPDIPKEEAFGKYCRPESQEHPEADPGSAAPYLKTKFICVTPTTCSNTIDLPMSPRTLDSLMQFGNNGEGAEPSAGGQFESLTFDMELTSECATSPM
Nuclear factor NF-kappa-B p105 subunit (Homo sapiens), sequence (P19838 whole entry, looked up): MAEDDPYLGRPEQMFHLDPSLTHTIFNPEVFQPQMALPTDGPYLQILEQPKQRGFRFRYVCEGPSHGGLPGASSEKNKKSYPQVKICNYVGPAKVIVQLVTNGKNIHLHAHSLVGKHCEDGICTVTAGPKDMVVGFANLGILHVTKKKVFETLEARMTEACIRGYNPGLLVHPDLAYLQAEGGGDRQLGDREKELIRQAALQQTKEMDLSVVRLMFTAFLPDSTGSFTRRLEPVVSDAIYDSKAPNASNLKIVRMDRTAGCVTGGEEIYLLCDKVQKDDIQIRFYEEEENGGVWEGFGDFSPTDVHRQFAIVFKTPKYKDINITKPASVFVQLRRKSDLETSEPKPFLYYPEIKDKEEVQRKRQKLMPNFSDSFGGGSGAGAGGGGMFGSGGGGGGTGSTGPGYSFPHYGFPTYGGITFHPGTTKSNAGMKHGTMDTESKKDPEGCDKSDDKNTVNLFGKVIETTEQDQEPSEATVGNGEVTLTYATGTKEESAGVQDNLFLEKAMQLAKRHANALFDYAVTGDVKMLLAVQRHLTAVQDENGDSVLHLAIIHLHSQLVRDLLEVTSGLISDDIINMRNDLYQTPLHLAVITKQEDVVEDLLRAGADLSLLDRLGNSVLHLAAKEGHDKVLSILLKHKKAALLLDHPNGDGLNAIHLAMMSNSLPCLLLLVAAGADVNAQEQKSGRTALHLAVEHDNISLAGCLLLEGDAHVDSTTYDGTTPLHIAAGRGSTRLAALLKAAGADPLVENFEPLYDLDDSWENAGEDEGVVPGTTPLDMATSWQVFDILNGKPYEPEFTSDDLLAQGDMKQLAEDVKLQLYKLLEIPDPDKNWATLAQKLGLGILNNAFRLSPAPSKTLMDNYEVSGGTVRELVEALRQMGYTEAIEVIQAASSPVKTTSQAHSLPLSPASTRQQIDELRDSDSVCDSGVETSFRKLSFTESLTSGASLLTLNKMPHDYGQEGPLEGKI
Cellular tumor antigen p53 (Homo sapiens), sequence (P04637 whole entry, looked up): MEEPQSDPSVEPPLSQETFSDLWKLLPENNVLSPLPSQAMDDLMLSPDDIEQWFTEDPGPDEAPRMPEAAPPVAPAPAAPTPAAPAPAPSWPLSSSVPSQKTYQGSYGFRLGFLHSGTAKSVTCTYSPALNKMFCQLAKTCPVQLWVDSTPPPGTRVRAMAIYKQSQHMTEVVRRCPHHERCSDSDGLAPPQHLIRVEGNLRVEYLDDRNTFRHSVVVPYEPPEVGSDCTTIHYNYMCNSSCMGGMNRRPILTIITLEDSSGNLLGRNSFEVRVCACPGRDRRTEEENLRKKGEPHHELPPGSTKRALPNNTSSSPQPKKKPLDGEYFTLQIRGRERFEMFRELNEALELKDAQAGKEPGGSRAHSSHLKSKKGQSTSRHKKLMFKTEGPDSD
Nuclear factor erythroid 2-related factor 2 (Homo sapiens), sequence (Q16236 whole entry, looked up): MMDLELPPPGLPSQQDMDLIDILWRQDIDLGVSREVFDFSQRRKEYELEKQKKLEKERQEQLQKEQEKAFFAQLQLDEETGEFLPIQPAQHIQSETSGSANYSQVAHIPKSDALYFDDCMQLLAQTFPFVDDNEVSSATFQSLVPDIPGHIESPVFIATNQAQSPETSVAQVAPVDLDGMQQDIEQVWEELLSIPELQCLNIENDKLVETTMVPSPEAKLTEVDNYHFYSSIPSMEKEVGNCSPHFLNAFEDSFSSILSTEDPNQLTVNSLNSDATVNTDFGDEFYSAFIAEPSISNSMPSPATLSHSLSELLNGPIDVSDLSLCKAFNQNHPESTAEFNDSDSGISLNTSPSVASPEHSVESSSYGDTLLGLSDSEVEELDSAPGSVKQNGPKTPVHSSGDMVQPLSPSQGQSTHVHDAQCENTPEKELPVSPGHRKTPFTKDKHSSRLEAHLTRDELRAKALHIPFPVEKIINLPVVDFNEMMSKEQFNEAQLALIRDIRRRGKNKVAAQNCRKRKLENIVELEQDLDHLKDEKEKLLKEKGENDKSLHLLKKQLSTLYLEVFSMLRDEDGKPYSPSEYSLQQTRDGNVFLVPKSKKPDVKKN

For `NC(=O)Cn1c(=O)cc(CCN2CCN(c3nccc4sccc34)CC2)c2ccc(F)cc21`, the AC50 in experiment [1] is 50 µM (active); in experiment [13], 39.1 µM (active); in experiment [15], 50 µM (active). The result in experiment [2], in experiment [3], in experiment [4], in experiment [5], in [6] and in experiment [7] was inactive. Moreover, the outcome in experiment [8] was “inactive”; in experiment [9], “inactive”; in experiment [10], “inactive”; in experiment [11], “inactive”; in [12], “inactive”; with TIMP1, TIMP1 (gene 7076), “inactive”. The outcome in [14] was inactive.
Regarding `C[Si]1(C)O[Si](C)(C)O[Si](C)(C)O[Si](C)(C)O1`, the call in [1], in experiment [2], in [4], in experiment [5], in experiment [6] and in [7] was inactive. In addition, the outcome in [9] was “inactive”; in experiment [10], “inactive”; in [11] it was “inactive”; in experiment [12], “inactive”; in experiment [13] it was “inactive”; with TIMP1, TIMP1 (gene 7076), “inactive”. For the same compound, the call in experiment [14], in experiment [16], in experiment [15] and in experiment [17] was inactive.
On to `CCNc1cccc(C)c1`, for which the compound was classed as inactive in experiment [1], in experiment [2], in experiment [4], in experiment [5], in experiment [6] and in [7]. Further, the call in [8], in [9], in [10], in experiment [11], in [12] and in experiment [13] was inactive. In addition, the outcome in the experiment with TIMP1, TIMP1 (gene 7076) was “inactive”; in experiment [14] it was “inactive”; in experiment [16] it was “inactive”; in [15], “inactive”.
Take `Nc1ccc2c(c1)C(=O)c1ccccc1C2=O`: the AC50 in [1] was 15.5 µM (active); in experiment [5], 7.06 µM (active); in [7], 27.8 µM (active); in experiment [10] it was 4.66 µM (active); in [15], 18.2 µM (active); in experiment [17], 7.74 µM (active). Further, the call in [2], in experiment [4], in experiment [6], in [8], in experiment [11] and in [12] was inactive. The outcome in [13] is “inactive”; in the experiment with TIMP1, TIMP1 (gene 7076) it was “inactive”.
